The record followed here is PubChem BioAssay (Tox21).

Structures are written as SMILES. “And” between values parts separate entries of the source, which are not always exact repeats. Equal values may be shown once. Results filed as inconclusive are left out. The source made the active and inactive calls. Unless noted, the call rests on the fitted dose curve; in most records, active means well fitted curve in the direction sought with a large enough effect in the repeat runs; inconclusive means weak or mixed curves; inactive means no such curve, though single readings can be large; an effect the other way counts as inactive or inconclusive.
On the % scale 0 is the no-effect control and ±100 the full control effect.

The nature of the first test: qHTS assay to identify small molecule agonists of H2AX - cell viability counter screen (AID 1224847; calls by dose curve; further: nearly all actives have a fitted effect of over 30% in size; further: potency means the concentration at half of the fitted maximal effect;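 on activity change, negative = cytotoxicity: wild-type CHO-K1 cells; top concentration of the series differs between compounds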). The following applies: CHO-K1 viability, CellTiter-Glo luminescence, 3 h; series mostly up to 154 µM; activity change, negative = cytotoxicity: at the top concentration. The gist of the method: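 Counter-screen for viability: CellTiter-Glo ATP luminescence read after 3 h compound treatment (15-point titration, 0.76% DMSO final) of CHO-K1 cells at 37C, with 30 min room-temperature reagent incubation.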
Regarding `O=S(=O)(O)c1cc(S(=O)(=O)O)c2ccc3c(S(=O)(=O)O)cc(S(=O)(=O)O)c4ccc1c2c43`, the activity change, negative = cytotoxicity was 4.65% [at 31.6 µM] (inactive).
Still for that read-out and setting: for `Clc1cc(Cl)c(-c2c(Cl)c(Cl)cc(Cl)c2Cl)cc1Cl` the value was -3.66% [at 70.9 µM] (inactive); for `O=C(O)CCn1c2c(c3ccccc31)C[C@H](NS(=O)(=O)c1ccc(F)cc1)CC2`, -2.67% [at 70.9 µM] (inactive); for `CCCCCCCCCCCCCc1ccccc1`, -1.18% [at 70.9 µM] (inactive).
Take `CCCCCCC(C)OC(=O)COc1nc(F)c(Cl)c(N)c1Cl` (stereo not drawn): the Potency was 113 µM (active).
Take `C/C=C/c1ccc(OC)c(OC)c1`: the “activity change, negative = cytotoxicity” value was -2.92% (inactive).
The same measure, in the same setting: for `O=C(O)CCCCCCC(=O)O` the value was 0.923% (inactive); for `Cc1cc(C)c(C=O)c(C)c1`, 1.34% (inactive).
Still for that read-out and setting: for `CCC(C)C(=O)OC` (stereo not drawn) the value was -0.34% (inactive); for `CCCCCCCC(C)=O`, 0.323% (inactive).
As to `CCCCC(CC)COC(=O)c1ccc(O)cc1` (stereo not drawn), the Potency is 89.4 µM (active) and 80 µM (active).
In the case of `C=C/C=C/C=C/CCCCC`, the activity change, negative = cytotoxicity was -1.43% [at 31.6 µM] (inactive).
On the same count and under the same terms, for `Clc1nc2ccccc2s1` the value was 0.651% (inactive).
Same read-out and setting: for `COc1nccnc1CC(C)C` the value was -0.818% (inactive).
Same read-out and setting: for `CCOB(OCC)OCC` the value was -2.06% (inactive); for `CC1CCCCN1CCCOC(=O)c1ccc(OC2CCCCC2)cc1` (stereo not drawn), -13.6% [at 70.9 µM] (inactive).
`CCC(=O)CC(C)CC` (stereo not drawn): the activity change, negative = cytotoxicity was -3.23% [at 0.582 µM] (inactive).
On the same count and under the same terms, for `c1ccc(Sc2ccccc2)cc1` the value was -8.76% (inactive); for `CCCCCCCCCCc1ccccc1`, 1.76% (inactive).
Consider `CC(C)=CC1CC(C)CCO1` (stereo not drawn), for which the “activity change, negative = cytotoxicity” value was 2.22% (inactive).
On to `CCc1ccc(O)c(C(C)(C)C)c1`, for which the Potency is 101 µM (active).
`CCC(C)c1ccccc1` (stereo not drawn): the “activity change, negative = cytotoxicity” value is -0.772% (inactive).
Still for that read-out and setting: for `CNC(=S)NN` the value was 1.14% (inactive); for `Cc1cc(=O)[nH]c(=O)[nH]1`, -3.43% (inactive); for `CC(=O)OC1CCCCC1`, -0.327% (inactive).
Consider `COC(=O)CC(C)CCC=C(C)C` (stereo not drawn), for which the “activity change, negative = cytotoxicity” value is -0.107% (inactive).
Same read-out and setting: for `Cc1cn[nH]c1` the value was 2.68% [at 70.9 µM] (inactive); for `CC(CN(C)C)CN1c2ccccc2CCc2ccccc21` (stereo not drawn), 3.96% [at 70.9 µM] (inactive).

The nature of the next test: qHTS assay to identify small molecule antagonists of the estrogen related receptor (ERR) signaling pathway from Tox21 library (AID 1224848). Further: nearly all actives have a fitted effect of over 50% in size. Further: potency means the concentration at half of the fitted maximal effect. The following applies: ERR reporter cell line, luciferase antagonist mode, 18 h; series mostly up to 92.4 µM; activity, negative = inhibition: at the top concentration. The gist of the method: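 Quantitative high-throughput format: ERR reporter cells (2,000/well) pre-incubated 6 h, treated 18 h at 37 C with compounds in DMSO alongside positive and negative controls, then read by ONE-Glo luminescence.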
As to `O=S(=O)(O)c1cc(S(=O)(=O)O)c2ccc3c(S(=O)(=O)O)cc(S(=O)(=O)O)c4ccc1c2c43`, the activity, negative = inhibition is 17.9% [at 19 µM] (inactive).
Turning to `CC(C)(C)c1cc(/C=C2\SC(=N)NC2=O)cc(C(C)(C)C)c1O`, the Potency was 48.6 µM (active).
As for `Clc1cc(Cl)c(-c2c(Cl)c(Cl)cc(Cl)c2Cl)cc1Cl`, the “activity, negative = inhibition” value was 37.5% [at 42.5 µM] (inactive).
Still for that read-out and setting: for `CCC(C)C(=O)OC` (stereo not drawn) the value was -9.73% (inactive); for `C=C/C=C/C=C/CCCCC`, 3.04% [at 19 µM] (inactive).
The same measure, in the same setting: for `COc1nccnc1CC(C)C` the value was 2.22% (inactive).
For `CC1CCCCN1CCCOC(=O)c1ccc(OC2CCCCC2)cc1` (stereo not drawn), the Potency is 11.9 µM (active).
The same measure, in the same setting: for `Oc1c(Br)cc(Br)c2cccnc12` the value was 18.8 µM (active).
For the compound `CCCCCCCCCCc1ccccc1`, the “activity, negative = inhibition” value is 1.48% (inactive).
Regarding `CNC(=S)NN`, the Potency was 13.7 µM (active).
Turning to `CC(=O)OC1CCCCC1`, the “activity, negative = inhibition” value was 10.3% (inactive).
`COC(=O)CC(C)CCC=C(C)C` (stereo not drawn): the “activity, negative = inhibition” value is 2.65% (inactive).
Same read-out and setting: for `O=S(=O)(O)CCCN1CCOCC1` the value was -0.0603% (inactive).

The nature of another test: qHTS assay to identify small molecule agonists of the estrogen related receptor (ERR) signaling pathway from Tox21 library (AID 1224849; calls by dose curve; further: nearly all actives have a fitted effect of over 15% in size). The following applies: ERR reporter cell line, ONE-Glo luciferase, 18 h; at 92.4 µM (top of the series) unless noted. A digest of the protocol: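 Luminescent agonist read-out (One-Glo, 30-minute room-temperature incubation) following 18-hour compound treatment at 37 C of the ERR cell line, which had been plated 6 hours before dosing.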
Take `O=S(=O)(O)c1cc(S(=O)(=O)O)c2ccc3c(S(=O)(=O)O)cc(S(=O)(=O)O)c4ccc1c2c43`: the activity change, positive = activation is 9.26% [at 19 µM] (inactive).
Still for that read-out and setting: for `CC(C)(C)c1cc(/C=C2\SC(=N)NC2=O)cc(C(C)(C)C)c1O` the value was -57.9% (inactive); for `Clc1cc(Cl)c(-c2c(Cl)c(Cl)cc(Cl)c2Cl)cc1Cl`, 21.1% [at 42.5 µM] (inactive).
As to `CCCCCCC(C)OC(=O)COc1nc(F)c(Cl)c(N)c1Cl` (stereo not drawn), the activity change, positive = activation is -16.7% (inactive).
Regarding `CCC(C)C(=O)OC` (stereo not drawn), the activity change, positive = activation was -4.99% (inactive).
Same read-out and setting: for `C=C/C=C/C=C/CCCCC` the value was 1.56% [at 19 µM] (inactive).
Turning to `COc1nccnc1CC(C)C`, the activity change, positive = activation was 0.914% (inactive).
Still for that read-out and setting: for `CC1CCCCN1CCCOC(=O)c1ccc(OC2CCCCC2)cc1` (stereo not drawn) the value was -35.8% [at 42.5 µM] (inactive).
Same read-out and setting: for `Oc1c(Br)cc(Br)c2cccnc12` the value was -61.3% [at 42.5 µM] (inactive); for `CCCCCCCCCCc1ccccc1`, 0.758% (inactive); for `CNC(=S)NN`, -71.8% (inactive).
Take `CC(=O)OC1CCCCC1`: the activity change, positive = activation was 5.62% (inactive).
As to `COC(=O)CC(C)CCC=C(C)C` (stereo not drawn), the activity change, positive = activation was 1.82% (inactive).
Still for that read-out and setting: for `O=S(=O)(O)CCCN1CCOCC1` the value was -0.481% (inactive).

Another test is described as follows: qHTS RealTime-Glo MT Cell Viability Assay in HepG2 cells - 24 hour (AID 1224867). Further: nearly all actives have a fitted effect of over 50% in size. The following applies: RealTime-Glo luminescence; series mostly up to 76.8 µM; activity change, negative = cytotoxicity: at the top concentration. The gist of the method:
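Viability was tracked continuously by NanoLuc luminescence from prosubstrate reduced by living HepG2 cells, at successive time points over 40 h of compound exposure. Cells with reagent were preincubated 5 h at 37 °C before compound addition.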
As for `O=S(=O)(O)c1cc(S(=O)(=O)O)c2ccc3c(S(=O)(=O)O)cc(S(=O)(=O)O)c4ccc1c2c43`, the activity change, negative = cytotoxicity is 3.52% [at 15.8 µM] (inactive).
On the same count and under the same terms, for `Clc1cc(Cl)c(-c2c(Cl)c(Cl)cc(Cl)c2Cl)cc1Cl` the value was 8.69% [at 35.3 µM] (inactive).
On the same count and under the same terms, for `O=C(O)CCn1c2c(c3ccccc31)C[C@H](NS(=O)(=O)c1ccc(F)cc1)CC2` the value was -0.113% [at 35.3 µM] (inactive); for `O=C(O)c1cccc(Cl)n1`, -0.321% (inactive).
Same read-out and setting: for `CCCCCCCCCCCCCc1ccccc1` the value was 2.44% [at 35.3 µM] (inactive).
On to `CCCCCCC(C)OC(=O)COc1nc(F)c(Cl)c(N)c1Cl` (stereo not drawn), for which the “activity change, negative = cytotoxicity” value was -14.3% (inactive).
On the same count and under the same terms, for `C/C=C/c1ccc(OC)c(OC)c1` the value was 0.0869% (inactive); for `O=C(O)CCCCCCC(=O)O`, -0.966% (inactive); for `Cc1cc(C)c(C=O)c(C)c1`, 0.666% (inactive).
As to `CCC(C)C(=O)OC` (stereo not drawn), the “activity change, negative = cytotoxicity” value was 1.15% (inactive).
Still for that read-out and setting: for `CC1(C)C(=O)N(CO)C(=O)N1CO` the value was 0.078% (inactive); for `CCCCCCCC(C)=O`, 2.18% (inactive).
Turning to `CCCCC(CC)COC(=O)c1ccc(O)cc1` (stereo not drawn), the Potency entry was “inactive”.
For `C=C/C=C/C=C/CCCCC`, the activity change, negative = cytotoxicity is -0.964% [at 15.8 µM] (inactive).
As to `Clc1nc2ccccc2s1`, the “activity change, negative = cytotoxicity” value was 0.368% (inactive).
Same read-out and setting: for `COc1nccnc1CC(C)C` the value was -8.2% (inactive); for `CCOB(OCC)OCC`, -0.0656% (inactive).
The same measure, in the same setting: for `Oc1c(Br)cc(Br)c2cccnc12` the value was -12% [at 35.3 µM] (inactive); for `CCC(=O)CC(C)CC` (stereo not drawn), -0.146% [at 0.29 µM] (inactive).
Take `c1ccc(Sc2ccccc2)cc1`: the “activity change, negative = cytotoxicity” value is -0.605% (inactive).
On the same count and under the same terms, for `CCCCCCCCCCc1ccccc1` the value was -0.0553% (inactive); for `CC(C)=CC1CC(C)CCO1` (stereo not drawn), 4.04% (inactive); for `CCc1ccc(O)c(C(C)(C)C)c1`, -23.1% (inactive).
On the same count and under the same terms, for `CCC(C)c1ccccc1` (stereo not drawn) the value was 0.399% (inactive); for `Clc1cccnc1`, -8.07% (inactive).
The same measure, in the same setting: for `CNC(=S)NN` the value was -13.4% (inactive); for `Cc1cc(=O)[nH]c(=O)[nH]1`, -2.32% (inactive); for `CC(=O)OC1CCCCC1`, -0.661% (inactive).
As for `COC(=O)CC(C)CCC=C(C)C` (stereo not drawn), the “activity change, negative = cytotoxicity” value is -6.7% (inactive).
Same read-out and setting: for `O=S(=O)(O)CCCN1CCOCC1` the value was 1.12% (inactive); for `Cc1cn[nH]c1`, 1.18% [at 35.3 µM] (inactive).
Still for that read-out and setting: for `CC(CN(C)C)CN1c2ccccc2CCc2ccccc21` (stereo not drawn) the value was -15.8% [at 35.3 µM] (inactive); for `O=Cc1ccc(F)cc1`, 0.489% (inactive).
